PubChem BioAssay AID1159580 (chemical genetic matrix, 2015)
In all, about 5,500 compounds went through this assay and about 2,000 (36%) were called active. Another 18% or so got no clear call; they are omitted. Cut-off read from the data, not from the text of the source: active = normalized growth mostly below about 0.91 (no sharp cut-off); inconclusive = no clear call, values can overlap the other calls; inactive = mostly above about 0.92. This is one part of the list.

Assay: chemical genetic growth profiling, strain panel (AID 1159580);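 note: tested at 20 µM; growth read once vehicle control cultures reached saturation at 30 °C; 1 = growth at the plate median or of vehicle wells; lower values mean less growth of the strain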
Conditions: S. cerevisiae deletion strains, growth OD

Measured: normalized growth

[N-]=[N+]=CC(=O)OCC(N)C(=O)O (centres undefined)
inactive: locus YAL021C, strain ccr4, hits give low values 0.994 | locus YAL026C, strain drs2, hits give low values 0.988 | locus YAL030W, strain snc1, hits give low values 1.02 | locus YBL061C, strain skt5, hits give low values 1.01 | locus YBR009C, strain hhf1, hits give low values 0.979 | locus YBR023C, strain chs3, hits give low values 0.995 | locus YBR171W, strain sec66, hits give low values 1.02 | locus YBR231C, strain swc5, hits give low values 1.03 | locus YBR279W, strain paf1, hits give low values 0.98 | locus YCL011C, strain gbp2, hits give low values 0.983 | locus YCL016C, strain dcc1, hits give low values 0.958 | locus YCL061C, strain MRC1, hits give low values 1.02 | locus YCL069W, strain vba3, hits give low values 1 | locus YCR088W, strain abp1, hits give low values 1.01 | locus YDL005C, strain med2, hits give low values 0.992 | locus YDL040C, strain nat1, hits give low values 1 | locus YDR001C, strain nth1, hits give low values 0.995 | locus YDR069C, strain doa4, hits give low values 1.03 | locus YDR137W, strain rgp1, hits give low values 0.99 | locus YDR159W, strain sac3, hits give low values 0.978 | locus YDR195W, strain ref2 1.03 | locus YDR297W, strain sur2, hits give low values 1.02 | locus YDR334W, strain swr1, hits give low values 1 | locus YDR335W, strain msn5, hits give low values 1.01 | locus YDR392W, strain spt3, hits give low values 0.931 | locus YEL003W, strain gim4, hits give low values 1.01 | locus YEL037C, strain rad23, hits give low values 1 | locus YEL061C, strain CIN8 (second series), hits give low values 1 | locus YER015W, strain faa2, hits give low values 1.01 | locus YER016W, strain bim1, hits give low values 0.995 | locus YER111C, strain swi4, hits give low values 1 | locus YER155C, strain BEM2 (second series), hits give low values 1.05 | locus YFR010W, strain ubp6, hits give low values 1.01 | locus YGL167C, strain pmr1, hits give low values 1.02 | locus YGL173C, strain kem1, hits give low values 1.02 | locus YGL227W, strain vid30, hits give low values 1.01 | locus YGL240W, strain doc1, hits give low values 1.04 | locus YGL253W, strain hxk2, hits give low values 0.973 | locus YHR013C, strain ard1, hits give low values 1.01 | locus YHR027C, strain rpn1, hits give low values 0.995 | locus YHR030C, strain SLT2, hits give low values 0.967 | locus YHR079C, strain IRE1, hits give low values 0.977 | locus YHR142W, strain chs7, hits give low values 0.976 | locus YJL092W, strain hpr5, hits give low values 1.01 | locus YJL095W, strain BCK1 (second series), hits give low values 1.01 | locus YJL095W, strain BCK1, hits give low values 0.977 | locus YJL115W, strain asf1, hits give low values 1.01 | locus YJL129C, strain trk1, hits give low values 1.01 | locus YJL154C, strain vps35, hits give low values 1 | locus YJL164C, strain tpk1, hits give low values 0.985 | locus YJL166W, strain qcr8, hits give low values 1.05 | locus YJR066W, strain TOR1, hits give low values 0.936 | locus YKL160W, strain elf1, hits give low values 1.02 | locus YKR026C, strain gcn3, hits give low values 1 | locus YKR091W, strain srl3, hits give low values 1.01 | locus YLL001W, strain dnm1, hits give low values 1.04 | locus YLL026W, hits give low values 1.01 | locus YLL041C, strain sdh2, hits give low values 1 | locus YLR027C, strain aat2, hits give low values 1.01 | locus YLR113W, strain HOG1, hits give low values 0.964 | locus YLR221C, strain rsa3, hits give low values 0.976 | locus YLR258W, strain gsy2, hits give low values 0.994 | locus YLR262C, strain YPT6 (second series), hits give low values 1.02 | locus YLR320W, strain mms22, hits give low values 0.991 | locus YLR342W, strain FKS1, hits give low values 1.04 | locus YLR357W, strain rsc2, hits give low values 1 | locus YLR370C, strain arc18, hits give low values 1.01 | locus YLR384C, strain iki3, hits give low values 1 | locus YML120C, strain ndi1, hits give low values 1 | locus YMR058W, strain fet3, hits give low values 1.01 | locus YMR125W, strain sto1, hits give low values 0.984 | locus YMR129W, hits give low values 0.999 | locus YMR205C, strain PFK2, hits give low values 1.03 | locus YMR231W, strain pep5, hits give low values 1 | locus YNL071W, strain lat1, hits give low values 0.992 | locus YNL183C, strain NPR1, hits give low values 0.937 | locus YNL209W, strain ssb2, hits give low values 0.989 | locus YNL248C, strain rpa49, hits give low values 0.976 | locus YNL322C, strain KRE1 (second series), hits give low values 0.999 | locus YNR049C, strain mso1, hits give low values 1 | locus YOR001W, strain rrp6, hits give low values 1.02 | locus YOR070C, strain gyp1, hits give low values 0.995 | locus YOR080W, strain dia2, hits give low values 1.02 | locus YOR083W, strain WHI5, hits give low values 0.992 | locus YOR106W, strain vam3, hits give low values 1.03 | locus YOR231W, strain MKK1, hits give low values 0.976 | locus YOR265W, strain rbl2, hits give low values 0.998 | locus YOR270C, strain vph1, hits give low values 1.03 | locus YOR290C, strain snf2, hits give low values 0.961 | locus YPL051W, strain arl3, hits give low values 1.01 | locus YPL078C, strain atp4, hits give low values 1.03 | locus YPL106C, strain sse1, hits give low values 0.966 | locus YPL240C, strain hsp82, hits give low values 0.99 | locus YPL256C, strain CLN2, hits give low values 1
